Results on one sequence are retold here after paper PMC7862700, “An all-to-all approach to the identification of sequence-specific readers for epigenetic DNA modifications on cytosine”.

Common to all, as to test: DAPPL (digital affinity profiling via proximity ligation, sequencing); 10 mM Tris-HCl pH 7.5, 50 mM NaCl, 1 mM DTT, 4% glycerol, room temperature, 30 min; GST-TFs on glutathione beads, 16-mer random dsDNA library, 0.1% formaldehyde crosslink after washing; high values mean tight binding
What all share (details): protein: recombinant; tags: N-terminal GST; dsDNA, one strand shown

One assay has as its target T1, FLI1 (Homo sapiens, UniProt Q01543 1-452).
T1 sequence: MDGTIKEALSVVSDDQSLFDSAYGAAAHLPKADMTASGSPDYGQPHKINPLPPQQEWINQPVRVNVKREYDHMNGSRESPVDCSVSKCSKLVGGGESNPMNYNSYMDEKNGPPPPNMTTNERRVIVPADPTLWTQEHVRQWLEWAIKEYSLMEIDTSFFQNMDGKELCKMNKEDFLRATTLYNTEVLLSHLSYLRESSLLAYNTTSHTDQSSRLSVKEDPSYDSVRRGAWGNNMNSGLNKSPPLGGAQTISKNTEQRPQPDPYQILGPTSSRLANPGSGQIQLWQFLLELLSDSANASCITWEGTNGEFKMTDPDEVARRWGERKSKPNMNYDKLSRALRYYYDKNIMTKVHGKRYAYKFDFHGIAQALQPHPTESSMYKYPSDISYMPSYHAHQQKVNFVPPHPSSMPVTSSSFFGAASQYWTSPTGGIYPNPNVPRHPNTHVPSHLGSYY
The procedure, abridged:
(§1)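 Beads coated with glutathione captured GST-fused human transcription factors that had been expressed in yeast, and the factors were then given DNA barcodes and pooled with a tag-only sample. The pools were incubated with 200 nmole of a random double-stranded 16-mer DNA library in Tris/NaCl/DTT/glycerol buffer for 30 min at room temperature, washed, crosslinked with 0.1% formaldehyde and proximity-ligated with BsaI/T4 ligase at 37 °C for 1 h. PCR amplification and Illumina NextSeq500 sequencing came last. Binding signal is each hexamer's read frequency for a factor divided by its frequency for the tag-only sample.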

In another assay the target is T2, GABPA (Homo sapiens, UniProt Q06546 1-454).
T2 sequence: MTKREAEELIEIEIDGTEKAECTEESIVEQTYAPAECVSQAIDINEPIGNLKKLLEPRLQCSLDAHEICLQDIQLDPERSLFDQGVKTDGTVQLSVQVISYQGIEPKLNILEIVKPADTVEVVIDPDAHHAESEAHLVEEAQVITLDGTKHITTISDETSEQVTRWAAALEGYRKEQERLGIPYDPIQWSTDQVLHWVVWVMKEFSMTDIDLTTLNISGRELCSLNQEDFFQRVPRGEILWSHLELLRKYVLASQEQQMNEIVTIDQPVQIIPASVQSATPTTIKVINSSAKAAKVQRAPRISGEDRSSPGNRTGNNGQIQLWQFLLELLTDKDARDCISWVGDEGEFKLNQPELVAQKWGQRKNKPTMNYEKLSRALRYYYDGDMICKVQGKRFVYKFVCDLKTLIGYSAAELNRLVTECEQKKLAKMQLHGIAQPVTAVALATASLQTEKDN
The essentials: as §1

In a further assay the target is T3, ERG (Homo sapiens, UniProt P11308 1-479).
T3 sequence: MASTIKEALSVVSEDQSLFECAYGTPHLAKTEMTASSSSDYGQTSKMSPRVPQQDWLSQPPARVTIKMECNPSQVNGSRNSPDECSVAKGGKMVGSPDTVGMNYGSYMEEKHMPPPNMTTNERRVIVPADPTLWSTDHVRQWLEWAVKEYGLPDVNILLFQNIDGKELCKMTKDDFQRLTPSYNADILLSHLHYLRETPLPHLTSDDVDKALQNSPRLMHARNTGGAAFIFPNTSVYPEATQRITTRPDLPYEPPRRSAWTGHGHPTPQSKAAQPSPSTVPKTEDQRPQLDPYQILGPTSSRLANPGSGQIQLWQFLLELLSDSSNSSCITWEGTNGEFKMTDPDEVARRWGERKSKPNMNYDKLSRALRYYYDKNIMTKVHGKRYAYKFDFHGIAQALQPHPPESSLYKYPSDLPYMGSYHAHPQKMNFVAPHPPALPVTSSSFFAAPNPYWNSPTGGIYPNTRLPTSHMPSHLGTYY
The procedure, abridged:
as §1

Another assay deals with ELF1 (Homo sapiens, UniProt P32519 1-619). The essentials: as §1
For another assay, the target named is T4, EHF (Homo sapiens, UniProt Q9NZC4 1-300).
T4 sequence: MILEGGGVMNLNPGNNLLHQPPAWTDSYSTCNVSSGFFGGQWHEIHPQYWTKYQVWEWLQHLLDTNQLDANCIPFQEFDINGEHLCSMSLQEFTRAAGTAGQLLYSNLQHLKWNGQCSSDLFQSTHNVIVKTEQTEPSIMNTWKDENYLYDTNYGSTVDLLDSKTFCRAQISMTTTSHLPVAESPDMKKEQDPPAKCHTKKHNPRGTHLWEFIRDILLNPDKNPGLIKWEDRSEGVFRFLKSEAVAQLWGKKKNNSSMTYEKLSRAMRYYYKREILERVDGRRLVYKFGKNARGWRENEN
The essentials: as §1

The next assay has as its target SPI1 (Homo sapiens, UniProt P17947 1-270). The essentials:
as §1

In the next assay the target is SPIB (Homo sapiens, UniProt Q01892 1-262). The essentials: as §1
Another assay addresses T5, ELK3 (Homo sapiens, UniProt P41970 1-407).
T5 sequence: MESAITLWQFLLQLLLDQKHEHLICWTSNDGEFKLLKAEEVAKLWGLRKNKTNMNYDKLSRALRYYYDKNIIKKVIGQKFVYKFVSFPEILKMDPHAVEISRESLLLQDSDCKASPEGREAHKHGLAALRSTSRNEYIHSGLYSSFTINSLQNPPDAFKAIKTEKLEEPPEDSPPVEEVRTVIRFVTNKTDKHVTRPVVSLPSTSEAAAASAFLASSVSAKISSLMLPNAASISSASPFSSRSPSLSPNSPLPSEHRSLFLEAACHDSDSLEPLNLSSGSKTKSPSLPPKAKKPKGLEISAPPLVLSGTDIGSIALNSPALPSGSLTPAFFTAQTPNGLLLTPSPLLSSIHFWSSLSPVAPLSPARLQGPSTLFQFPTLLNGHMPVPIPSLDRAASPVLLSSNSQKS
The essentials:
as §1

The target in a further assay is T6, FEV (Homo sapiens, UniProt Q99581 1-238).
T6 sequence: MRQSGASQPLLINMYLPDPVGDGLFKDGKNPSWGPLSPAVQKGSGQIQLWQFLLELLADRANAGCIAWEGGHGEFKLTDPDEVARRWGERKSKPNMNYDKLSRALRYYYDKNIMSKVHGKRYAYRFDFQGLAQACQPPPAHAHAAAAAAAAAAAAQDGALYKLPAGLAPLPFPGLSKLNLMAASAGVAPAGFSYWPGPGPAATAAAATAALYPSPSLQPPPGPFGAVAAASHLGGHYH
The essentials:
as §1

For another assay, the target named is ETV5 (Homo sapiens, UniProt P41161 1-510). The procedure, abridged:
as §1

The target in another assay is T7, SPIC (Homo sapiens, UniProt Q8N5J4 1-248).
T7 sequence: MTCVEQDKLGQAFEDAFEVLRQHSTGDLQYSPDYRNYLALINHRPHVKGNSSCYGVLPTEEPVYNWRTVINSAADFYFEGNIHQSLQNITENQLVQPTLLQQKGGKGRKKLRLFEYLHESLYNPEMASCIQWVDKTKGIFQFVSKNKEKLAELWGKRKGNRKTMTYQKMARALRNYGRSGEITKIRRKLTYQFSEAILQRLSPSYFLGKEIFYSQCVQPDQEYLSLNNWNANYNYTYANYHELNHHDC
The procedure, abridged: as §1

For the next assay, the target named is ELF4 (Homo sapiens, UniProt Q99607 1-663). The procedure, abridged:
as §1

Another assay concerns the target ETV1 (Homo sapiens, UniProt P50549 1-477). The procedure, abridged: as §1
The next assay has as its target T8, ERF (Homo sapiens, UniProt P50548 1-548).
T8 sequence: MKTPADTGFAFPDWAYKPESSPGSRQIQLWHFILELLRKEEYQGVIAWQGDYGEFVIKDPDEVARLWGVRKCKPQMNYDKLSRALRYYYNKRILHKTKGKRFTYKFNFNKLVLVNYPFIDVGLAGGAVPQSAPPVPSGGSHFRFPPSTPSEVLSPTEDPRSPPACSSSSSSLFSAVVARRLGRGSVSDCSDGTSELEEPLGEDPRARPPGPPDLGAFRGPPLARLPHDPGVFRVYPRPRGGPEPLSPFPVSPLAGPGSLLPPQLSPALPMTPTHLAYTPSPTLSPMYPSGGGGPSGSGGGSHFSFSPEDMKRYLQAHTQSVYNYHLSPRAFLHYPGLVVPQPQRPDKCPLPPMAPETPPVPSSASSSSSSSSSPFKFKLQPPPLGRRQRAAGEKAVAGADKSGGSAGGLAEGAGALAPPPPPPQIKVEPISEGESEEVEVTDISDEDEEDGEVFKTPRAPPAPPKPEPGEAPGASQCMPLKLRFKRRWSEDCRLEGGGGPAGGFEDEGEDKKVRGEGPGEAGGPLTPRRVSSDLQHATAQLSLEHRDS
The procedure, abridged:
as §1

For a further assay, the target named is T9, ETV3L (Homo sapiens, UniProt Q6ZN32 1-361).
T9 sequence: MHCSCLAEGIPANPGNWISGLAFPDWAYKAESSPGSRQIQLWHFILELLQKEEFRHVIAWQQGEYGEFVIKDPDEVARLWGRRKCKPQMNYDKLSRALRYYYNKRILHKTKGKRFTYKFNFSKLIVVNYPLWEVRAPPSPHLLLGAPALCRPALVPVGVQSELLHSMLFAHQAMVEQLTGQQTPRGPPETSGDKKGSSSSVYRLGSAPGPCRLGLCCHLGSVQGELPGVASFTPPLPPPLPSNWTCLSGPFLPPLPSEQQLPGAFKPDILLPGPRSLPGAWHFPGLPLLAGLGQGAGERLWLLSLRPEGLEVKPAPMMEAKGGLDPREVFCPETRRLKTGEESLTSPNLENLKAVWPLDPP
The procedure, abridged: as §1

A further assay addresses T10, ETS2 (Homo sapiens, UniProt P15036 1-469).
T10 sequence: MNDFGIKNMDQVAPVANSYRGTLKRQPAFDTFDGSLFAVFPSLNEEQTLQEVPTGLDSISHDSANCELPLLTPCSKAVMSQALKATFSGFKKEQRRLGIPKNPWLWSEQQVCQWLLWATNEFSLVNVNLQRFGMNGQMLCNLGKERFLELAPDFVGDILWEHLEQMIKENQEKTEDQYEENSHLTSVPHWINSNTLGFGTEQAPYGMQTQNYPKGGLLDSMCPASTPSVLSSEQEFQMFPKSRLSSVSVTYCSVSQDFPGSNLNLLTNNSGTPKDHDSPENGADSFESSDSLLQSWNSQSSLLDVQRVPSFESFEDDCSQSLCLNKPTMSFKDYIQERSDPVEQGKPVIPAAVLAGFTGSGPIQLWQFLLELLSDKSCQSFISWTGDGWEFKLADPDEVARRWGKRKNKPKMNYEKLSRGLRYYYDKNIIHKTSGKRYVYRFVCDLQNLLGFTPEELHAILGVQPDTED
The essentials:
as §1

The target of a further assay is T11, ELF5 (Homo sapiens, UniProt Q9UKW6-2 1-255).
T11 sequence: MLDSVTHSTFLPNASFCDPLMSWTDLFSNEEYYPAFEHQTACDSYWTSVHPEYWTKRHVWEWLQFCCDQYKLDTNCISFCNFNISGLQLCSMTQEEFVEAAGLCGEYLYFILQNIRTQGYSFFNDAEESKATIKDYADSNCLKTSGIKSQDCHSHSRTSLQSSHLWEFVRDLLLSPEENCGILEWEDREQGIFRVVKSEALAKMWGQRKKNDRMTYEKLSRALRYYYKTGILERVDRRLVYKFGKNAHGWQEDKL
The procedure, abridged:
as §1

The next assay addresses T12, ETV3 (Homo sapiens, UniProt P41162-2 1-143).
T12 sequence: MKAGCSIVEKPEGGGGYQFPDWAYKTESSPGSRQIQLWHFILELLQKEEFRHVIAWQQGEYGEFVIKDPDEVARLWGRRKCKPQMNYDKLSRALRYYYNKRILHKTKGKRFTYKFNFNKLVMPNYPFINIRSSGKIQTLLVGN
The procedure, abridged: as §1

In another assay the target is ETV6 (Homo sapiens, UniProt P41212 1-452). The essentials: as §1
Sequence of ETV6 (P41212 whole entry): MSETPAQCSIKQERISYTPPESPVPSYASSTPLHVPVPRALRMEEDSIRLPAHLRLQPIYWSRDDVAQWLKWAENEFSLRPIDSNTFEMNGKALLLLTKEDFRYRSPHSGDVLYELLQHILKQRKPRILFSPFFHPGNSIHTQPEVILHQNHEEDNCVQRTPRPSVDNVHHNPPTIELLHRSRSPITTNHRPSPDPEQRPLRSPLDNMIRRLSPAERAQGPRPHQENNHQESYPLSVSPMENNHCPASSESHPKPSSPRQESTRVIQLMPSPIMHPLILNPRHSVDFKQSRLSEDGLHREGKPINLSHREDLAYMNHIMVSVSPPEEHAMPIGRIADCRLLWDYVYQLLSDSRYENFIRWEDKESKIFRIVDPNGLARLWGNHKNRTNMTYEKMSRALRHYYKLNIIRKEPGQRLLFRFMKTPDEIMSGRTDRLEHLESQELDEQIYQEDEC

Sequence of ELF1 (P32519 whole entry): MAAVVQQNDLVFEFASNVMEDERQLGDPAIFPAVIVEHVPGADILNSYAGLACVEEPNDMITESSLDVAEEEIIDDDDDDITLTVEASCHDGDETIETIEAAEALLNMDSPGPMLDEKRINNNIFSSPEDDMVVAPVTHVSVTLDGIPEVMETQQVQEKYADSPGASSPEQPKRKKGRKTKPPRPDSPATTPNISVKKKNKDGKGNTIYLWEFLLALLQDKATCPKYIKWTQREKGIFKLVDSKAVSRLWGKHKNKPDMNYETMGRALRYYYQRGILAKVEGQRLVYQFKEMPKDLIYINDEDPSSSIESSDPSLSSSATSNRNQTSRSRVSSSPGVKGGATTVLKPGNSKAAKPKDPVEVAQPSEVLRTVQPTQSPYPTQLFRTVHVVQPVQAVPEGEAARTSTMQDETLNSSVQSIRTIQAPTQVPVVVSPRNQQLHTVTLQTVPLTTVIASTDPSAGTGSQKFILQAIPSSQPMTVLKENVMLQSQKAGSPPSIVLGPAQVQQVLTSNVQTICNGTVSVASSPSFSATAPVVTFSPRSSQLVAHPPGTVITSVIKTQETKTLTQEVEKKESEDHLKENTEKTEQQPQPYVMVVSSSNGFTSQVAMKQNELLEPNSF
Sequence of ETV5 (P41161 whole entry): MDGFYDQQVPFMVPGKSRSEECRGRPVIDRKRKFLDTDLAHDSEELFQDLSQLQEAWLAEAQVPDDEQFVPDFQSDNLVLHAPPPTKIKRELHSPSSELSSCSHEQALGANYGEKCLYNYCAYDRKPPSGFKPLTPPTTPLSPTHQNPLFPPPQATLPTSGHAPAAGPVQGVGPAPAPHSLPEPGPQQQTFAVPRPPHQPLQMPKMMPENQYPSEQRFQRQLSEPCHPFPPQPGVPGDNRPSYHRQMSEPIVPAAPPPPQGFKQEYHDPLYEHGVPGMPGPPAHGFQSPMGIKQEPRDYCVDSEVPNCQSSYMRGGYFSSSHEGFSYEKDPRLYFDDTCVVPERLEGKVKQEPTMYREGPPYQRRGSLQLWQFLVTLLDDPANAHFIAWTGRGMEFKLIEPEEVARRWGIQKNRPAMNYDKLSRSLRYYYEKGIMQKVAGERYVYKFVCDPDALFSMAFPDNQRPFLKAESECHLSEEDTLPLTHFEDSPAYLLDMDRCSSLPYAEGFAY
Sequence of ELF4 (Q99607 whole entry): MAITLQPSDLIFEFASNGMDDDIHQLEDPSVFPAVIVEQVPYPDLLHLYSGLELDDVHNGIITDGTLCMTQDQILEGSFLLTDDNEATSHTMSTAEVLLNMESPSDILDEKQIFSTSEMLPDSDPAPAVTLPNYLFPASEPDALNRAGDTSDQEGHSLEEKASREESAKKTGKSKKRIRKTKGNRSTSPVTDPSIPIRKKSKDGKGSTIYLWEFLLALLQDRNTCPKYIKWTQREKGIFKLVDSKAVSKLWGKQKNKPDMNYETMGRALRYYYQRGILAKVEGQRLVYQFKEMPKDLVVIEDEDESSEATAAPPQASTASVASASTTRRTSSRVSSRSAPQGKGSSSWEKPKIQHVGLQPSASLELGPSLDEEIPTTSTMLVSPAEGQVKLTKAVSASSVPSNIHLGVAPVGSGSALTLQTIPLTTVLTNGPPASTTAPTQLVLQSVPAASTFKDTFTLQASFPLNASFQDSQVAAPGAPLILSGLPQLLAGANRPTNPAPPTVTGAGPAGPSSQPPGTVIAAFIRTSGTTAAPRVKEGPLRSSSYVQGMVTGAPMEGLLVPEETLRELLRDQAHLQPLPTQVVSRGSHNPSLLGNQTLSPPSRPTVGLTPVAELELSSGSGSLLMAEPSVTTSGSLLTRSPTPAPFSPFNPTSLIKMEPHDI
Sequence of ETV1 (P50549 whole entry): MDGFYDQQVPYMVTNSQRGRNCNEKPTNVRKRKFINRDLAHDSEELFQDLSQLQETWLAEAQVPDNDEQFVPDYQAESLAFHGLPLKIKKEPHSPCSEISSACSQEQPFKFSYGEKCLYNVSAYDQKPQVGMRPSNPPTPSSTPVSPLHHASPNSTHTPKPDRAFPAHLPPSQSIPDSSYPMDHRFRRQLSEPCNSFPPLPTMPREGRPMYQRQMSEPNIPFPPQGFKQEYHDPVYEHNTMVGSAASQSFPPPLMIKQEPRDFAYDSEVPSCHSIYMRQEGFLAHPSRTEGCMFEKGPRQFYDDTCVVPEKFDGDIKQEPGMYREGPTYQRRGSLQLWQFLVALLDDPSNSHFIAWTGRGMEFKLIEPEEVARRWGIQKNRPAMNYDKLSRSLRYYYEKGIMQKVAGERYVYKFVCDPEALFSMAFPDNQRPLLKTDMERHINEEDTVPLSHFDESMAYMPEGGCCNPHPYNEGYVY
Sequence of SPIB (Q01892 whole entry): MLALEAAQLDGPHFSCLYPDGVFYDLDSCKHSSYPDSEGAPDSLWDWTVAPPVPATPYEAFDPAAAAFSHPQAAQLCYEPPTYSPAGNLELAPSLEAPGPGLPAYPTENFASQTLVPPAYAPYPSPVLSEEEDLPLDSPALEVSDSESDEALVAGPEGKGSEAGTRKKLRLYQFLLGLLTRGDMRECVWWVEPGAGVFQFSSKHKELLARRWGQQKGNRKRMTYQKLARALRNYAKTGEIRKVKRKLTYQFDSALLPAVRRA

As for GCTTGT, the binding signal is 1.22 fold enrichment (6-mer frequency, TF over GST control) with FLI1; 1.08 fold enrichment (6-mer frequency, TF over GST control) in the assay with GABPA; 1.05 fold enrichment (6-mer frequency, TF over GST control) with ERG; 1.11 fold enrichment (6-mer frequency, TF over GST control) with ELF1; 1.13 fold enrichment (6-mer frequency, TF over GST control) with EHF; 1.15 fold enrichment (6-mer frequency, TF over GST control) with SPI1. The binding signal with SPIB is 1.13 fold enrichment (6-mer frequency, TF over GST control); with ELK3, 1.12 fold enrichment (6-mer frequency, TF over GST control); with FEV, 1.02 fold enrichment (6-mer frequency, TF over GST control); with ETV5 it was 1.2 fold enrichment (6-mer frequency, TF over GST control); in the assay with SPIC it was 1.26 fold enrichment (6-mer frequency, TF over GST control); with ELF4, 1.07 fold enrichment (6-mer frequency, TF over GST control). Further, the binding signal in the assay with ETV1 is 1.13 fold enrichment (6-mer frequency, TF over GST control); with ERF it was 1.18 fold enrichment (6-mer frequency, TF over GST control); in the assay with ETV3L, 1.02 fold enrichment (6-mer frequency, TF over GST control); in the assay with ETS2 it was 1.07 fold enrichment (6-mer frequency, TF over GST control); in the assay with ELF5, 1.05 fold enrichment (6-mer frequency, TF over GST control); in the assay with ETV3 it was 1.11 fold enrichment (6-mer frequency, TF over GST control). Besides, in the assay with ETV6, the binding signal is 1.02 fold enrichment (6-mer frequency, TF over GST control).
